Compound activity: PubChem, National Center for Advancing Translational Sciences (NCATS)
Shown are actives, neighbours in structure and some others; about 7.5% of the full set was active somewhere.
ELG1 genotox = genotoxicity induction in ELG1-luciferase HEK293T cells | HEK293T ELG1-luciferase reporter, luminescence, 16 h | Potency, µM (top dose mostly 46 µM), without a hit: at the top dose activity change, positive = activation, most hits filed as activators | hit rate 1.3% among 330,000 | AID 504466; also: % of control where 0% means no effect; nearly all actives have a fitted effect of over 60% in size
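Genotoxic stress is detected as increased luminescence from luciferase-tagged ELG1 in HEK293T cells, measured with ONE-Glo after a 16 hr treatment at 37 °C.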
NPC1 promoter act = activates the NPC1 promoter. Huh7 NPC1 promoter luciferase reporter, 24 h. Potency, µM (series often up to 9.22 µM), without a hit: top-dose activation, most hits filed as activators. hit rate 2.4% among 320,000; also: % of control where 0% means no effect; nearly all actives have a fitted effect of over 60% in size
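Stably transfected Huh7 (NPC1 promoter→luciferase), 1500 cells/well in Opti-MEM + 10% FBS, 2 h settle, then compound 24 h at 37 °C. Luminescence after 10 min with Amplite reagent.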
SMN2 splice enh = enhancers of SMN2 splice variant expression; HEK293 SMN2-luciferase splicing reporter, luminescence, 30-36 h; Potency, µM (doses to about 46.1 µM), for the others: top-dose activity change, positive = activation, usual class: activators; hit rate 2.8% among 210,000; AID 1458; also: % of control where 0% means no effect; nearly all actives have a fitted effect of over 55% in size
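qHTS luciferase splicing reporter: luminescence rises when SMN2 exon 7 is included in transfected HEK293 cells. Compound exposure lasted 30-36 h at 37C, with 4.5 mM final sodium butyrate as control, followed by a ONE-Glo read.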
FLuc counter = counter-screen for miR-21 project: firefly luciferase inhibitors or activators | P08659 | purified FLuc, Km substrates, luminescence inhibition | Potency, µM (series often up to 57.5 µM), without a hit: top-dose activity change, negative = inhibition, usual class: inhibitors | hit rate 6.9% among 360,000 | AID 588342;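 also: plate controls were vehicle for no effect and reference inhibitor for full effect; nearly all actives have a fitted effect of over 55% in size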
Target sequence (P08659 whole entry, looked up): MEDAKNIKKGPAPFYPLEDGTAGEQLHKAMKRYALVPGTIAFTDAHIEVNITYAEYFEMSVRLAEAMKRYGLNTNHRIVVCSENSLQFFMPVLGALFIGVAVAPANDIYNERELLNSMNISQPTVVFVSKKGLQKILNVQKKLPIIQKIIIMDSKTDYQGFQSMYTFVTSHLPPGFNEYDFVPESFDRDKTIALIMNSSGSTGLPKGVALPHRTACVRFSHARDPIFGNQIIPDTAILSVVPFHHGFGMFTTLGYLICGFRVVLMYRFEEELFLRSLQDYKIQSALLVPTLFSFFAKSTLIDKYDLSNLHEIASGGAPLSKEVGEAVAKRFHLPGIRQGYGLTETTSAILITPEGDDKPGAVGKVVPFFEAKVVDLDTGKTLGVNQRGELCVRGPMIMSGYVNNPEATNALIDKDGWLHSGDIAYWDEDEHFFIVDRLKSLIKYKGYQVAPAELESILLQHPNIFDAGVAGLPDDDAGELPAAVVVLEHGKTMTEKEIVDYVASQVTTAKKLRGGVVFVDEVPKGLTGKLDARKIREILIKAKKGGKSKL
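Biochemical qHTS of compounds, final roughly 60 µM downward over six points, against 10 nM purified firefly luciferase using Km concentrations of substrates (10 uM D-luciferin, 10 uM ATP) in Tris acetate pH 7.5 buffer; luminescence output.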
KinaseGlo FLuc = blocks Kinase-Glo luciferase, a counter-screen artifact | Q27757 | Kinase-Glo luciferase, ATP luminescence, 8 min | Potency, µM (titrated, usually from 38.3 µM), inactives show at the top dose activity change, negative = inhibition, hits mostly inhibitors | hit rate 0.28% among 200,000 | AID 1379; also: % is scaled to controls: 0 for no effect and ±100 for the full control effect; nearly all actives have a fitted effect of over 60% in size
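Compound is pinned into ATP-containing buffer (10 uM ATP, imidazole pH 7.2, 7 mM MgCl2). Kinase-Glo luciferase reagent is then added. Light output is recorded following an 8-min room-temperature incubation.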
Rab9 promoter act = activates the Rab9 promoter | Huh7 Rab9 promoter-luciferase reporter, luminescence, 24 h | Potency, µM (top dose mostly 9.22 µM), inactives show top-dose activation, negative = inhibition, usual class: activators | hit rate 2.8% among 320,000; also: % of control where 0% means no effect; nearly all actives have a fitted effect of over 60% in size
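Luminescence from Amplite-detected luciferase (10 minutes, ambient) reports Rab9 promoter activation. Before that, stable Rab9-luciferase Huh7 cells (1500/well, reduced-serum OP-MEM I plus 10% FBS) were exposed to compound for 24 hours at 37C.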
* hit, by the source's call; ? = inconclusive; . = no result given; [ ] = remark or other dose. Calls follow the shape of the dose curve; as a rule, active = well fitted curve in the direction sought with a large enough effect; inconclusive = small, poorly fitted or top-dose-only effect, or another doubt; inactive = no such curve, though single readings can be large; an effect the other way counts as inactive or inconclusive. Potency is read from the fitted curve at half-maximal effect.

SMILES	ELG1 genotox	NPC1 promoter act	SMN2 splice enh	FLuc counter	KinaseGlo FLuc	Rab9 promoter act
CCOc1ccc(-n2c(=O)c3c(C)c(C(=O)N(C)C)sc3n(CC(=O)Nc3c(C)cc(C)cc3C)c2=O)cc1	.	.	.	-4%	.	.
Cc1ccc(NC(=O)Nc2ccc3c(c2)OCO3)nc1	?	3.2µM*	13µM*	6.7µM*	-3%	2.5µM*
CCn1c(C(=O)NC2CCC(C)CC2)cc2sccc21 (stereo unspecified)	?	3.5µM*	.	15µM*	.	?
CCC(Sc1nnc2c(n1)[nH]c1ccccc12)C(=O)Nc1nnc(C(C)C)s1 (stereo unspecified)	.	.	-1%	?	.	.
O=c1c(N2CCc3ccccc3C2)csc2ccccc12	.	.	.	9.5µM*	.	.
Cn1ccnc1SCC(=O)c1cccc(Br)c1	?	18%	14%	15µM*	-8%	?
CCN1c2ccccc2-c2nc(SCC(=O)Nc3cccc(C)c3C)ncc2S1(=O)=O	.	.	.	2%	.	.
Cc1cccc(NC(=O)CSc2nc(C)cc(C)c2C(=O)Nc2ccc(Cl)cc2)c1	.	.	.	-1%	.	.
COc1ccc(/C=N\NC(=O)O)cc1	.	.	-7%[9.22 µM]	.	-5%[7.66 µM]	.
Cc1ccc(-c2cc(C(=O)N3CCC(C)CC3)c3ccccc3n2)cc1	-5%	3%	.	4.3µM*	.	7%
COc1ccc(NC(=O)c2ccccn2)cc1	?	0.5µM*	1.6µM*	2.7µM*	13µM*	?
Cc1cc(C=O)c(C)n1-c1cccc(C(=O)O)c1	0%	-2%	.	4%	-3%	-7%
O=C(CSc1nnnn1-c1ccccc1)N1CCCc2ccccc21	0%	2%	-12%	-7%	-3%	7%
CC(C)CCN1C(=O)c2ccccc2CC1(C)C(=O)NC1CCC(C)CC1 (stereo unspecified)	.	.	1%	-1%	.	.
CCn1cc(S(=O)(=O)Nc2ccc3c(c2)OCCO3)cn1	?	3%	.	17µM*	-1%	-9%
CCOC(=O)C1CCN(c2ncnc3c2oc2ccccc23)CC1	-3%	-2%	-34%	-14%	-2%	7%
O=c1onc(-c2ccc(Cl)cc2Cl)n1-c1cccnc1	-4%	-6%	.	1%	.	-4%
O=C(c1cc2ncc(Br)cn2n1)N1CCN(C(=O)c2ccco2)CC1	-5%	-2%	15%	4%	0%	-10%
Cc1ccccc1C(=O)Oc1cccc2c(O)cccc12	-1%	8%	.	?	.	7%
COc1ccc2nc(/N=C/c3c(C)[nH]n(-c4ccc(C)cc4)c3=O)sc2c1	4%	11%	?	7.6µM*	10µM*	22%
CC(C)c1ccc(NC(=O)N2CCc3ccccc3C2)cc1	?	?	13µM*	11µM*	1%	4µM*
O=C(N/N=C/c1ccncc1)c1ccc(OCc2ccccc2)cc1	7%	-3%	.	-5%	.	1%
COc1ccc(/C=N/Nc2nnc(Cc3ccccc3)c(=O)[nH]2)cc1OC	14%	?	.	1.7µM*	.	26%
Cc1ccc(NC(=O)c2cc(-c3ccc(F)cc3)on2)cc1C	15%	2%	-1%	0%	1%	3%
Cc1ccn2c(NC(=O)c3cccc(Cl)c3)c(-c3ccccc3)nc2c1	.	.	6%	?	.	.
SMILES	ELG1 genotox	NPC1 promoter act	SMN2 splice enh	FLuc counter	KinaseGlo FLuc	Rab9 promoter act
CC(=O)Nc1cccc(-c2cn3ccc(C)cc3n2)c1	?	3.2µM*	.	4.3µM*	-28%	1.6µM*
Cc1ccc(/C=N/NC(=O)c2ccoc2C)s1	?	?	10µM*	15µM*	?	3.2µM*
O=C(Oc1ccccc1C(=O)Nc1ccccc1)c1ccccc1Br	?	-4%	23%	17µM*	2%	19%
CC(=O)Nc1ccc(-c2csc(-c3cccnc3)n2)cc1	6.5µM*	2.8µM*	.	7.6µM*	.	?
Cc1ccc(Nc2ccc(C(=O)NC3CCCCC3)cn2)cc1	7%	20%	.	?	.	19%
CCC(=O)Nc1cccc(C(=O)/C=C/c2cccs2)c1	12%	26%	-64%	12µM*	-3%	?
O=C(COc1ccc(Br)cc1)Nc1ccc(-c2nnc(-c3ccco3)o2)cc1	13%	4µM*	8.9µM*	1%	-1%	2.2µM*
O=C1Nc2ccccc2N(O)N1c1cc(-c2ccccc2Cl)no1	-1%	?	3%	6µM*	0%	18%
CC(C)(C)C(=O)Nc1nnc(SCC(=O)NC2CCCCC2)s1	-1%	0%	.	-1%	.	-1%
COc1ccc(NC(=O)c2ccccn2)cc1OC	?	?	?	17µM*	-17%	4µM*
Cn1c(C2CCCCC2)nc2ccccc21	7%	-3%	.	-11%	.	-3%
O=C(Nc1ccc(F)c(Cl)c1)Nn1cnnc1	5%	-8%	.	-3%	.	-2%
CCOc1cc(/C=N/O)ccc1OCc1ccc(C)cc1	?	0%	25%	?	-2%	18%
COc1ccc(CNC(=O)c2cc3c(-c4ccccc4F)nn(C)c3s2)cc1	.	.	-27%	-5%	.	.
Cc1c(C(=O)Nc2ccc(Oc3ccccc3)cc2)sc2nc3n(c(=O)c12)CCC3	-4%	3%	-38%	?	-4%	0%
Cc1nc(N)sc1C(=O)Nc1ccccc1	?	?	28%	?	-26%	?
CCOC(=O)c1cc(C)n(CC2CCC(C(=O)Nc3ccc(Cl)cc3)CC2)c1C (stereo unspecified)	.	.	.	3%	.	.
O=C(CSc1nc2ccc(Cl)cc2o1)NCc1ccc2c(c1)OCO2	-1%	14%	-2%	2%	2%	1%
CCC(C(=O)O/N=C(\N)c1cccc(C)c1)c1ccccc1 (stereo unspecified)	25%	15%	4%	?	0%	9%
COc1ccc(N2CCOCC2)c(NC(=O)c2cc3ccccc3o2)c1	-14%	7%	.	-1%	.	2%
Cc1ccccc1Cn1c(SCc2ccc(C(=O)N3CCCCC3)cc2)nc2ccncc21	.	.	-64%	?	.	.
O=C(Nc1ccc2[nH]c(=O)c(=O)[nH]c2c1)c1cccc(F)c1	.	.	?	1%	.	.
CCOC(=O)C1CCCN(C(=O)c2ccc3c(c2)sc2nc(-c4cccc(OC)c4)cn23)C1 (stereo unspecified)	.	.	.	-13%	.	.
COc1cc(C)ccc1OCc1cc(C(=O)NCCN2CCOCC2)no1	?	2.2µM*	.	11µM*	.	4µM*
Cc1ccc2c(c1Br)/C(=N/N1C(=O)c3ccccc3C1=O)C(=O)N2	11%	1%	27%	2.4µM*	-6%	-1%
O=c1c2ccccc2nc2ccc(NCc3ccco3)nn12	?	?	14µM*	11µM*	-22%	?
